Our source for the Potency values is PubChem BioAssay (NCATS).

The structures appear in SMILES notation. Inconclusive results are not listed. A call without a number means that no potency is given here. Calls of active or inactive are those of the source. Calls follow the shape of the dose curve; as a rule, active = well fitted cell-killing curve with a large enough effect; inconclusive = small, poorly fitted or top-dose-only effect, or effect the other way; inactive = no such curve, though single readings can be large or run the other way.
Potency is read from the fitted curve at half-maximal effect.

A short description of the assay: Quantitative High-Throughput drug screen in 47 multiple myeloma cell lines against the NCATS MIPE library collection: KMS27_JCRB cell viability assay (AID 1918970). Also: nearly all actives have a fitted effect of over 30% in size. Conditions: KMS27 myeloma cells, CellTiter-Glo ATP viability, 48 h; series mostly up to 45.8 µM. The text has this:
PI: Beverly A. Mock Ph.D.
Laboratory of Cancer Biology and Genetics,
Center for Cancer Research, National Cancer Institute,
National Institute of Health, Bethesda, Maryland
Drug resistance and disease progression are common in multiple myeloma (MM) patients, underscoring the need for new therapeutic combinations. […] We hypothesized that effective combinations would reduce MYC expression and enhance p16 activity. […] These preclinical data identify potentially useful drug combinations for evaluation in drug-resistant MM and reveal potential mechanisms of combined drug sensitivity.
Described herein is the primary MIPE qHTS used to cherrypick compounds. Validated compounds were then further tested for potential synergistic activiy.
[1] Peat TJ, Gaikwad SM, Dubois W, Gyabaah-Kessie N, Zhang S, Gorjifard S, Phyo Z, Andres M, Hughitt VK, Simpson RM, Miller MA, Girvin AT, Taylor A, Williams D, D'Antonio N, Zhang Y, Rajagopalan A, Flietner E, Wilson K, Zhang X, Shinn P, Klumpp-Thomas C, McKnight C, Itkin Z, Chen L, Kazandijian D, Zhang J, Michalowski AM, Simmons JK, Keats J, Thomas CJ, Mock BA. Drug combinations identified by high-throughput screening promote cell cycle transition and upregulate Smad pathways in myeloma. […] Epub 2023 Jun 24. PMID: 37356470; PMCID: PMC10408729.
SEQUENCE No. (e.g., 1, 2, 3, etc.); […] (e.g., Cells, Incubation, Reagent, etc.); VALUE and DESCRIPTION.
1; Cells; 5 uL; white, solid bottom 1536-well Greiner assay plate.
2; Compounds; 23 nL; Kalypsis pin tool (Wako USA) equipped with a 1536-well pin head to transfer to the assay plates.
3; Incubation; 48 hours; 37C incubation.
4; Reagent;5uL; CellTiter Glo (Promega).
5; Detector; 425V; Luminescence; Viewlux PerkinElmer.
NOTES (numbers refer to Sequence numbers above)
1. The cell-based screening methods employed in this study were like those previously published. Briefly, the corresponding myeloma cell lines were screened in 1,536-well plates with 500 cells, 5-uL per well for inhibition of cell viability (assessed by measuring ATP levels with CellTiterGlo).
2. NCATS MIPE 4.0 library of approved and investigational drugs were added using the Kalypsis pin tool. Wells treated with DMSO only for 100% viability and media only wells for 0% viability were used as controls.
3. The assay plates were covered and incubated for 48 hours in a 37C, 5% CO2 incubator with controlled humidity.
4. After 48 hours, CellTilter-GloTM luminescent substrate mix (Promega) reagent was added to the assay plate and plates we incubated for 5 min at room temperature.
5. Signal was measured as median relative luminescence units on a ViewLux (PerkinElmer) multiplate reader.
[1] Heske CM, Davis MI, Baumgart JT, Wilson K, Gormally MV, Chen L, Zhang X, Ceribelli M, Duveau DY, Guha R, Ferrer M, Arnaldez FI, Ji J, Tran HL, Zhang Y, Mendoza A, Helman LJ, Thomas CJ. Matrix Screen Identifies Synergistic Combination of PARP Inhibitors and Nicotinamide Phosphoribosyltransferase (NAMPT) Inhibitors in Ewing Sarcoma. Clin Cancer Res. 2017 Dec 1;23(23):7301-7311. doi: 10.1158/1078-0432.CCR-17-1121. Epub 2017 Sep 12. PMID: 28899971; PMCID: PMC6636827.
Turning to `COc1cc2nc(N3CCN(C(=O)c4ccco4)CC3)nc(N)c2cc1OC`, the Potency was 9.35 µM (active).

For `Nc1c2c(nc3ccccc13)CCCC2`, the Potency entry is “inactive”.

In the case of `CC(C)NCC(O)COc1ccc(CCOCC2CC2)cc1` (stereo not given), the Potency entry was “inactive”.

For `C[C@H]1c2cccc(O)c2C(O)=C2C(=O)[C@]3(O)C(O)=C(C(N)=O)C(=O)[C@@H](N(C)C)[C@@H]3[C@@H](O)[C@@H]21`, the Potency entry is “inactive”.

With `NCCc1cnc[nH]1`, the Potency result was “inactive”.

Turning to `Clc1ccc2nsnc2c1NC1=NCCN1`, the Potency entry was “inactive”.

On to `NC(=O)OCC(COC(N)=O)c1ccccc1`, for which the Potency entry is “inactive”.

As to `Nc1nnc(-c2cccc(Cl)c2Cl)c(N)n1`, the Potency result was “inactive”.

Regarding `O=C1Cc2cc(CCN3CCN(c4nsc5ccccc45)CC3)c(Cl)cc2N1`, the Potency was 8.33 µM (active).

Regarding `CC#C[C@]1(O)CC[C@H]2[C@@H]3CCC4=CC(=O)CCC4=C3[C@@H](c3ccc(N(C)C)cc3)C[C@@]21C`, the Potency is 0.264 µM (active).

Turning to `CCCCc1oc2ccccc2c1C(=O)c1cc(I)c(OCCN(CC)CC)c(I)c1`, the Potency was 6.62 µM (active).

Turning to `CCN1CCCC1CNC(=O)c1cc(S(=O)(=O)CC)c(N)cc1OC` (stereo not given), the Potency result was “inactive”.

On to `O=C(c1ccc(OCCN2CCCCC2)cc1)c1c(-c2ccc(O)cc2)sc2cc(O)ccc12`, for which the Potency was 20.9 µM (active).

For the compound `CCOC(=O)C(C)(C)Oc1ccc(Cl)cc1`, the Potency entry was “inactive”.

With `N[C@@H](Cc1c[nH]c2ccc(O)cc12)C(=O)O`, the Potency entry was “inactive”.

In the case of `C[C@@H]1CC(=O)NN=C1c1ccc(NN=C(C#N)C#N)cc1`, the Potency entry was “inactive”.

Turning to `CCOC(=O)Nc1ccc(NCc2ccc(F)cc2)nc1N`, the Potency was 18.7 µM (active).

In the case of `CC(C)(C)C(=O)Oc1ccc(S(=O)(=O)Nc2ccccc2C(=O)NCC(=O)O)cc1`, the Potency result is “inactive”.

Consider `CNCCCC12CCC(c3ccccc31)c1ccccc12`, for which the Potency is 20.9 µM (active).

As to `Cn1cnc2c1c(=O)[nH]c(=O)n2C`, the Potency is 9.35 µM (active).

As for `OCCN(CCO)c1nc(N2CCCCC2)c2nc(N(CCO)CCO)nc(N3CCCCC3)c2n1`, the Potency was 20.9 µM (active).

For the compound `CC(C)C(=O)Nc1ccc([N+](=O)[O-])c(C(F)(F)F)c1`, the Potency is 0.935 µM (active).

On to `COc1ccc(C2CNC(=O)C2)cc1OC1CCCC1` (stereo not given), for which the Potency result was “inactive”.

Turning to `CN(Cc1cnc2nc(N)nc(N)c2n1)c1ccc(C(=O)N[C@@H](CCC(=O)O)C(=O)O)cc1`, the Potency is 0.0296 µM (active).

Turning to `Cc1cn([C@H]2C[C@H](N=[N+]=[N-])[C@@H](CO)O2)c(=O)[nH]c1=O`, the Potency is 5.26 µM (active).

Take `CN(C)CCCN1c2ccccc2CCc2ccc(Cl)cc21`: the Potency is 14.8 µM (active).

For the compound `Cc1cnc(C(=O)NCCc2ccc(S(=O)(=O)NC(=O)NC3CCCCC3)cc2)cn1`, the Potency result was “inactive”.

As for `O=C(Nc1ccc([N+](=O)[O-])cc1Cl)c1cc(Cl)ccc1O`, the Potency is 0.935 µM (active).

As to `NC(=O)NO`, the Potency is 0.743 µM (active).

Take `Cc1ccc(C(=O)Nc2ccc(S(=O)(=O)O)c3cc(S(=O)(=O)O)cc(S(=O)(=O)O)c23)cc1NC(=O)c1cccc(NC(=O)Nc2cccc(C(=O)Nc3cc(C(=O)Nc4ccc(S(=O)(=O)O)c5cc(S(=O)(=O)O)cc(S(=O)(=O)O)c45)ccc3C)c2)c1`: the Potency result is “inactive”.

In the case of `O=C1N(c2ccccc2)c2ccccc2C1(Cc1ccncc1)Cc1ccncc1`, the Potency entry was “inactive”.

Consider `CCC1(C)CC(=O)NC1=O` (stereo not given), for which the Potency entry was “inactive”.

With `CC(C)NCC(O)c1ccc(O)c(O)c1` (stereo not given), the Potency is 1.18 µM (active).

With `COc1nc(C)nc(Cl)c1NC1=NCCN1`, the Potency result is “inactive”.

`O=C(c1ccc(F)cc1)C1CCN(CCn2c(=O)[nH]c3ccccc3c2=O)CC1`: the Potency result was “inactive”.

Turning to `O=C1c2c(O)ccc(O)c2C(=O)c2c(NCCNCCO)ccc(NCCNCCO)c21`, the Potency is 0.59 µM (active).

In the case of `CN(C)c1nc(N(C)C)nc(N(C)C)n1`, the Potency entry was “inactive”.

For `CCc1cccc2c3c([nH]c12)C(CC)(CC(=O)O)OCC3` (stereo not given), the Potency result is “inactive”.

In the case of `CN1CCN(CCCN2c3ccccc3Sc3ccc(Cl)cc32)CC1`, the Potency is 16.6 µM (active).

Consider `O=C(C1CCCCC1)N1CC(=O)N2CCc3ccccc3C2C1` (stereo not given), for which the Potency entry is “inactive”.
